About 3,700 (7%) of roughly 53,000 sequences were called active. Shown is part of a subset that was picked to be rich in actives. Unmarked numbers belong to inactive results.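 Rule for the calls: active = gene knockdowns whose robust z-score for IL-1 alpha signal is at least 2 or at most -2, so actives lie on both sides; inactive = the rest.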

The assay in a line: Components of the Cytosolic LPS Sensing Pathway: Gene Identification via Genome-wide siRNA Screen.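 Note: robust z of the log signal after scaling to non-targeting control siRNA wells of the plate.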 The settings on record: RAW264.7 macrophages, IL-1a HTRF, actives lie on both sides, screened at 100 nM (by protocol), cells primed 5 h with Pam3CSK4 first. The gist of the method: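 Mouse macrophage line RAW264.7 is transfected with siRNA (100 nM final), grown 48h, primed with TLR ligand Pam3CSK4 5 h and given intracellular LipidA 24 h. IL-1a in supernatant is read by HTRF and viability by luminescence.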
As for GGAAGGCCGCAUACUGAUGTT against Scgn, the z-score is -0.218.

With GGGAGAGUUCCAUAAAUUGTT against Narf, the z-score was -0.728.

On to GGGACUUAAGUGAAGUUCATT against Ogfod2, for which the z-score is 0.232.

Turning to GGUUCUCUGCCAGUUCUGUTT against Mid1, the z-score is 3.32 (active).

On to GGAACAAAUUCUGGAGUUGTT against Zfp287, for which the z-score is 0.791.

GCUCAACACUCGACAUUGUTT against Rrm1: the z-score is -2.56 (active).

Regarding GGGAAGUUCAUAUUGAUCCTT against Gsdma, the z-score is 0.691.

Take GCAUUCAUGUGCUCUGCCCTT against Ifitm6: the z-score is -0.952.

As to GCCAGUAACCAGAAAAUUGTT against Sycp3, the z-score was -2.01 (active).

For GCCGUUUAUUCAUUGCACUTT against Cdc123, the z-score is 1.21.

In the case of GGCAUGGAAGGCUAAACAGTT against Slc25a17, the z-score is -1.98.

Turning to GGACUUAUUCGAUAUAGUATT against Nt5c1b, the z-score was -1.23.

Turning to GGAACCUCUUGGACAAAGATT against Cpne5, the z-score is 2.17 (active).

For the sequence CCGGUAAUGAGUUCAAGUGTT against Arsa, the z-score is 1.12.

On to GGCCAGUAGAUCCUUCUAATT against Fgf16, for which the z-score was 0.406.

Turning to AUGCCUAUACAAUUCUGUGTT against Olfr1167, the z-score was 0.0339.

GGAGUCUUGGAAAAAAGGCTT against Rep15: the z-score was -1.65.

With GGCUAAUACAUAAAGUAGUTT against 4930515G01Rik, the z-score is 0.452.

Turning to GGAGGCAGCUCCUAUGAUGTT against Rbm28, the z-score is 0.378.

On to GGCCCAAGAGAAUAUCCAGTT against Gm6460, for which the z-score was 0.281.

Take GGUCUCUGGUAAGAAGAGCTT against Zfp276: the z-score was 2.95 (active).

CAUGAACGUGGGUAAAACGTT against Rab20: the z-score is -0.878.

Regarding GGGCAAGACUUAAUUUUGGTT against Dppa1, the z-score is -0.36.

CCACAAAACUAAGACACCUTT against P2ry6: the z-score was 0.587.

Regarding GCUCAAUGUGACAGUGGUGTT against Elane, the z-score was 0.38.

Regarding GGAGCGAUUCACAAAUUACTT against Tapt1, the z-score was 3.05 (active).

On to GCCUCUUAAUGCUUUUGUATT against Sfxn1, for which the z-score is -0.272.

Take GGCCUUUACGUCUUCCUAGTT against Zdhhc12: the z-score was -1.19.

With GCCUGUGUGCUGUUGUGUUTT against Krtap5-1, the z-score is 1.33.

As to GCCAAAUGGUGUCAAUAUUTT against Rab33a, the z-score was 0.277.

These data come from PubChem BioAssay AID1508600 (Functional Genomics Laboratory (NCATS/FGL), 2020).
